Test [1] is described as follows: Primary qHTS for inhibitors of nuclear receptor binding SET domain protein 2 (NSD2) in an isogenic RCH-ACV NSD2 p.E1099K mutant (9B) (AID 1645876). As to conditions: RCH-ACV NSD2 E1099K (9B) viability, CellTiter-Glo, 72 h; series mostly up to 44.9 µM. Background: Quantitative high-throughput screening tests each substance at several concentrations.
Test [2] in a line: Primary qHTS for inhibitors of nuclear receptor binding SET domain protein 2 (NSD2) in an RCH-ACV wild type WT cells (2C) (AID 1645877). As to conditions: RCH-ACV (leukaemia line) NSD2 WT (2C) viability, CellTiter-Glo, 72 h; series mostly up to 44.9 µM.

Structures are written as SMILES. Records with an inconclusive call do not appear. A number with no mark means an inactive call. Calls of active or inactive are those of the source. Calls follow the shape of the dose curve; as a rule, active = well fitted curve in the direction sought with a large enough effect; inconclusive = small, poorly fitted or top-dose-only effect, or another doubt; inactive = no such curve, though single readings can be large; an effect the other way counts as inactive or inconclusive. Where a SMILES comes first, the peptide text is derived from it.
% is scaled to controls: 0 for no effect and ±100 for the full control effect.
Also: nearly all actives have a fitted effect of over 70% in size.

Regarding `CN1C(=O)c2ccccc2NC(=O)[C@]12O[C@@H]2c1cccc(O)c1`, the Potency result in test [1] and in test [2] was “inactive” in each case.

Regarding `C=C1CC2C3(C)C(O)CC(=O)C(C)(C)C3C(OC(C)=O)C(OC(C)=O)C2(C)C2C(=O)OC(C)(C(=O)OC)C(=O)C12C` (stereo not given), the Potency result in test [1] and in test [2] was “inactive” each time.

In the case of `COc1cc(/C=C/C(=O)O[C@H]2[C@H](O)[C@@H](CO)O[C@@]2(CO)O[C@H]2O[C@H](COC(=O)c3ccc(O)cc3)[C@@H](O)[C@H](O)[C@H]2O)cc(OC)c1OC`, the Potency entry in test [1] and in test [2] was “inactive” in each case.

As to `O=C(/C=C/c1ccc(O)cc1)O[C@H]1[C@@H]2C=CO[C@@H](O[C@@H]3O[C@H](CO)[C@@H](O)[C@H](O)[C@H]3O)[C@@H]2[C@@]2(CO)O[C@@H]12`, the Potency result in test [1] and in test [2] was “inactive” in each case.

As to `CC(=O)NC(CCC(=O)O)C(=O)NCCc1ccc(O)cc1` (stereo not given), the Potency result in test [1] and in test [2] was “inactive” throughout.

`CC(=O)O[C@H]1[C@H](C)[C@@H](O)[C@H]2[C@@H]1C=C(C(=O)O)[C@H]1C[C@@H]3[C@H]([C@H]21)[C@H]1C(=O)O[C@@H]2CC[C@@]3(C)O[C@]1(O)[C@@H]2C`: the Potency entry in test [1] and in test [2] was “inactive” each time.

As for `CC1=CC[C@]2(C(=O)O[C@@H]3O[C@H](CO[C@@H]4O[C@H](CO)[C@@H](O[C@@H]5O[C@@H](C)[C@H](O)[C@@H](O)[C@H]5O)[C@H](O)[C@H]4O)[C@@H](O)[C@H](O)[C@H]3O)CC[C@]3(C)C(CCC4[C@@]5(C)C[C@@H](O)[C@H](O)[C@@](C)(CO)C5CC[C@]43C)C2C1C` (stereo not given in full), the outcome in test [1] and in test [2] was “inactive [at 9.23 µM]” each time.

For `C[C@@H]1C[C@H](O)/C=C/[C@H](O)[C@@H](O)CC(=O)O1`, the Potency entry in test [1] and in test [2] was “inactive” in each case.

Turning to `CC1=CC(=O)C2C(C)(C)CC(O)CC2(C)C1CO` (stereo not given), the Potency result in test [1] and in test [2] was “inactive” throughout.

Take `CC1=CC(=O)OC(C)(CC(C)(O)C(=O)O)C1` (stereo not given): the Potency result in test [1] and in test [2] was “inactive” throughout.

For `CC(=O)c1c(C)cc(O[C@@H]2O[C@H](CO)[C@@H](O)[C@H](O)[C@H]2O)cc1O`, the Potency result in test [1] and in test [2] was “inactive” throughout.

Take `CC1CC(O)CC(C)(C)C1(O)CCO` (stereo not given): the Potency result in test [1] and in test [2] was “inactive” each time.

`CCOc1c2c(c(OCC)c3ccccc13)C(=O)N(c1ccc(CC(=O)NS(=O)(=O)c3ccccc3)cc1)C2`: the Potency result in test [1] and in test [2] was “inactive” each time.

For the molecule `COC1=CC(=O)C[C@@H](C)[C@]12Oc1cc(OC)cc(OC)c1C2=O`, the Potency entry in test [1] and in test [2] was “inactive” in each case.

Regarding `CC(C)C(=O)O[C@@H]1[C@@H](O)[C@@H](O[C@H]2O[C@H](CO)[C@@H](O)[C@H](O)[C@H]2O)O[C@H](CO)[C@H]1O`, the Potency result in test [1] and in test [2] was “inactive” in each case.

Consider `CC(C)c1cc2c(c(O)c1O[C@@H]1O[C@H](CO)[C@@H](O)[C@H](O)[C@H]1O)CC1(O)CCC(O)C(C)(C)C1CC2` (stereo not given in full), for which the Potency entry in test [1] and in test [2] was “inactive” each time.

On to `C=CC(C)(O)CC/C=C(\C)C(=O)OC1CC2(C(=O)O)CCC3(C)C(=CCC4C5(C)CCC(OC6OC(COC7OCC(O)C(O)C7O)C(O)C(OC7OCC(O)C(O)C7O)C6OC6OC(CO)C(O)C(O)C6OC6OCC(O)C(O)C6O)C(C)(C)C5CCC43C)C2CC1(C)C` (stereo not given), for which, in test [1], the activity change, negative = viability loss was -9.57% [at 9.23 µM]. The activity change, negative = cell killing in test [2] was -5.78% [at 9.23 µM].

Consider `CC1(C)CCC[C@@]2(C)[C@H]1[C@H](O)C=C1COC(=O)[C@@]12O`, for which the Potency result in test [1] and in test [2] was “inactive” each time.

Turning to `OC1COC(OCC2OC(OCCc3ccccc3)C(O)C(O)C2O)C(O)C1O` (stereo not given), the Potency entry in test [1] and in test [2] was “inactive” throughout.

With `NC(=O)[C@H]1CCCCc2c1[nH]c1ccc(Cl)cc21`, the Potency result in test [1] and in test [2] was “inactive” throughout.

With `C=C1C[C@]23C[C@H]1CC[C@H]2[C@]1(C)CCC[C@@]2(CO)C(=O)O[C@H]([C@H]21)[C@@H]3O`, the Potency result in test [1] and in test [2] was “inactive” each time.

As to `CC(C)NC[C@H](O)COc1ccc(CCOCC2CC2)cc1`, the Potency entry in test [1] and in test [2] was “inactive” in each case.

As for `OCC1=CC[C@@H]2C=CO[C@@H](O[C@@H]3O[C@H](CO)[C@@H](O)[C@H](O)[C@H]3O)[C@H]12`, the Potency result in test [1] and in test [2] was “inactive” throughout.

For `NS(=O)(=O)NCCNc1nonc1C(=Nc1ccc(F)c(Br)c1)NO`, the Potency result in test [1] and in test [2] was “inactive” each time.

Take `CC(=O)OCC(=O)O[C@@H]1[C@H]2[C@@H](OC(=O)c3ccccc3)[C@@H](C)C[C@]2(O)[C@H](OC(C)=O)C2(C)[C@H]3CC(C)(C)C(=O)[C@@H]3CC1(OC(C)=O)[C@@H]2OC(C)=O` (stereo not given in full): the Potency entry in test [1] and in test [2] was “inactive” each time.

As for `C[C@]12CCC(=O)C=C1[C@@H](O)C[C@@H]1[C@@H]2[C@@H](O)C[C@@]2(C)[C@H]1CC[C@]2(O)C(=O)CO`, the Potency entry in test [1] and in test [2] was “inactive” each time.

With `OCc1ccccc1O[C@@H]1O[C@H](CO)[C@@H](O)[C@H](O)[C@H]1O`, the Potency result in test [1] and in test [2] was “inactive” each time.

For the molecule `NC(=O)c1cccc(-c2cc(O)cc(OC(=O)NC3CCCCC3)c2)c1`, the Potency entry in test [1] and in test [2] was “inactive” in each case.

On to `CC(=O)OCC1=C[C@H](O)[C@@H]2C(C(=O)O)=CO[C@@H](O[C@@H]3O[C@H](CO)[C@@H](O)[C@H](O)[C@H]3O)[C@H]12`, for which the Potency entry in test [1] and in test [2] was “inactive” in each case.

As for `CC(=O)OCCC(C)CCC1C(C)(O)CCC2C(C)(C)CCCC21C` (stereo not given), the Potency entry in test [1] and in test [2] was “inactive” each time.

On to `CC1NC(=O)CNC(=O)C(C(C)C)NC(=O)C2CCCN2C(=O)C(C(C)C)NC(=O)C(Cc2c[nH]c3ccccc23)NC1=O` (stereo not given) (cyclo(GAWVPV); configuration not given here), for which the Potency entry in test [1] and in test [2] was “inactive” each time.

On to `CC1(C)CC[C@]2(C(=O)O[C@@H]3O[C@H](CO)[C@@H](O)[C@H](O)[C@H]3O)CC[C@]3(C)C(=CCC4[C@@]5(C)C[C@@H](O)[C@H](O)C(CO)(CO)C5CC[C@]43C)C2[C@@H]1O` (stereo not given in full), for which the Potency entry in test [1] and in test [2] was “inactive” each time.

Consider `CCC(C)C(=O)O[C@@H]1[C@@H](O)[C@@H](O[C@H]2O[C@H](CO)[C@@H](O)[C@H](O)[C@H]2O)O[C@H](CO)[C@H]1O` (stereo not given in full), for which the Potency entry in test [1] and in test [2] was “inactive” each time.

For `CC12CC34C=CC(=O)C(C)(CCC(=O)O)C3C(CC1C4)O2` (stereo not given), the Potency entry in test [1] and in test [2] was “inactive” each time.

As to `COc1cc(CCc2ccccc2)c(C(=O)O)c2c1CC(C(C)(C)O)O2` (stereo not given), the Potency result in test [1] and in test [2] was “inactive” throughout.

`C=C1C2=CC(O)C(C)C1(C)CC/C(C)=C/CCC1(C)OC1C2=O` (stereo not given): the Potency result in test [1] and in test [2] was “inactive” in each case.

For `CC(C)=CCCC1(C)Oc2cc3c(c4c2C2C(O4)C(C)(O)CCC21)CN(C(CCC(=O)O)C(=O)O)C3=O` (stereo not given), the Potency entry in test [1] and in test [2] was “inactive” throughout.

Consider `COc1cc(C(C)=O)ccc1O[C@@H]1O[C@H](CO[C@@H]2O[C@@H](C)[C@H](O)[C@@H](O)[C@H]2O)[C@@H](O)[C@H](O)[C@H]1O`, for which the Potency entry in test [1] and in test [2] was “inactive” throughout.

As to `CC(C)(O)C1CCC2(C)C3C(O)C4C(C13)C42CO` (stereo not given), the Potency entry in test [1] and in test [2] was “inactive” in each case.

In the case of `O=C1[C@H](O[C@@H]2O[C@H](CO)[C@@H](O)[C@H](O)[C@H]2O)Oc2ccccc2N1O`, the Potency entry in test [1] and in test [2] was “inactive” throughout.

Turning to `CC1(C)O[C@@]2(C)CC[C@@H]1C[C@@H]2OC1OC(CO)C(O)C(O)C1O` (stereo not given in full), the Potency result in test [1] and in test [2] was “inactive” in each case.

Take `COc1cc([C@@H]2Oc3c(OC)cc(CCCO)cc3[C@@H]2CO[C@@H]2O[C@H](CO)[C@@H](O)[C@H](O)[C@H]2O)ccc1O`: the Potency result in test [1] and in test [2] was “inactive” each time.

As to `O=C(O)c1cc(O[C@@H]2O[C@H](CO[C@@H]3OC[C@@H](O)[C@H](O)[C@H]3O)[C@@H](O)[C@H](O)[C@H]2O)c2ccccc2c1O`, the Potency entry in test [1] and in test [2] was “inactive” in each case.

`CC(=O)c1c(C)cc(O)cc1O[C@@H]1O[C@H](CO)[C@@H](O)[C@H](O)[C@H]1O`: the Potency entry in test [1] and in test [2] was “inactive” throughout.

As to `O=C1NC(Cc2ccc(O)cc2)C(=O)N2CCCC12` (stereo not given), the Potency result in test [1] and in test [2] was “inactive” each time.

Consider `O=C(/C=C/c1ccc(O)cc1)OC[C@]12O[C@H]1[C@@H](O)[C@@H]1C=CO[C@@H](O[C@@H]3O[C@H](CO)[C@@H](O)[C@H](O)[C@H]3O)[C@@H]12`, for which the Potency entry in test [1] and in test [2] was “inactive” in each case.

As to `CC(C)(O)c1ccc2c(c1)C(O)CC1C(C)(C(=O)O)CCCC21C` (stereo not given), the Potency result in test [1] and in test [2] was “inactive” throughout.

As to `COC12CC3C(C(C)C1=CC(=O)O2)C(O)C(OC(C)=O)C1C(C)(C)C(OC(C)=O)CCC31C` (stereo not given), the Potency result in test [1] and in test [2] was “inactive” throughout.

With `C=C1C[C@]23C[C@H]1CC[C@H]2[C@@]12C=C[C@H](O)[C@@](C)(C(=O)O1)[C@H]2[C@@H]3C(=O)O`, the Potency result in test [1] and in test [2] was “inactive” in each case.

For `COc1cc(/C=C/C(=O)OC[C@H]2O[C@H](O[C@]3(CO)O[C@H](CO)[C@@H](O)[C@@H]3O)[C@H](O)[C@@H](O)[C@@H]2O)cc(OC)c1O`, the Potency result in test [1] and in test [2] was “inactive” each time.

As for `CC/C=C/CC1=C(CCCCCCCC(=O)O)CCC1=O`, the Potency entry in test [1] and in test [2] was “inactive” each time.

Consider `C=C1C(=O)O[C@H]2[C@H]1[C@@H](OC(=O)C(C)CO)C[C@@]1(C)[C@H](O)CCC(=O)[C@H]21` (stereo not given in full), for which the Potency result in test [1] and in test [2] was “inactive” each time.

In the case of `C=C1CCC(OC(C)=O)C2(C)CC3(O)OC(=O)C(C)=C3CC12` (stereo not given), the Potency entry in test [1] and in test [2] was “inactive” throughout.

As for `CC(=O)N(O)CCCCCN1C(=O)CCC1=O`, the Potency entry in test [1] and in test [2] was “inactive” throughout.

With `CC1(C(=O)O)CCCC2(C)C1CCC13CC(CCC21)C1(CO)OC31` (stereo not given), the Potency entry in test [1] and in test [2] was “inactive” in each case.

The values are drawn from PubChem BioAssay (NCATS).
